From PubChem BioAssay
MCF10A rereplic – inducers of DNA re-replication in MCF 10A breast cells | Potency, µM (highest dose often 46.1 µM), usual class: activators | actives 2.9% (n = 350,000) | MCF 10A DNA re-replication, Hoechst nuclear intensity, 48 h; further: nearly all actives have a fitted effect of over 50% in size
KB-3-1 cytotox – KB-3-1 parental cell cytotoxicity; AID 1347075; KB-3-1 viability, CellTiter-Glo ATP luminescence, 72 h; actives 1.4% (n = 400,000); Potency, µM (doses to about 46.1 µM), hits mostly cytotoxic; further: nearly all actives have a fitted effect of over 60% in size
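Parental KB-3-1 adenocarcinoma cells in phenol-red-free DMEM with 10% FBS were pin-treated with compounds at several concentrations, incubated 72 h at 37 °C, and viability read by CellTiter-Glo luminescence; concentration-effect curves were fitted after normalization.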
SW480 rereplic – inducers of DNA re-replication in SW480 colon cancer cells; SW480 DNA re-replication, Hoechst DNA content imaging, 48 h; Potency, µM (doses to about 46.1 µM), most hits filed as activators; actives 1.8% (n = 340,000); further: nearly all actives have a fitted effect of over 55% in size
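Per well, 250 cells were exposed to pinned compound for 48 hr. Nuclear DNA was visualised with Hoechst (40 min, 37 C) and total object intensity recorded by fluorescence scanning.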
ELG1 DNA repair – inhibitors of ELG1-dependent DNA repair in HEK293T cells | HEK293T ELG1-luciferase reporter, luminescence, 16 h; DNA damage induced by 5-fluorouridine | Potency, µM (top dose mostly 46.1 µM), most hits filed as inhibitors | actives 2.3% (n = 330,000) | AID 504467; further: nearly all actives have a fitted effect of over 55% in size
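In this reporter screen, reduction of luminescence relative to DMSO vehicle indicated activity. Compounds and 5-fluorouridine were added together to 2,000 cells per well, incubated for 16 hr at 37 °C, then developed with ONE-Glo.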
KB-V1 MDR tox – kills drug-selected multidrug resistant KB-V1 cells | KB-V1 MDR cells viability, CellTiter-Glo, 72 h | Potency, µM (highest dose often 46.1 µM), actives largely listed as cytotoxic | actives 3.4% (n = 400,000) | AID 1347076; further: nearly all actives have a fitted effect of over 60% in size
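Drug-selected KB-V1 cells, grown in DMEM lacking phenol red with 10% FBS, receive compound titrations; after three days at 37 degrees C, surviving cell ATP is quantified by CellTiter-Glo luminescence and responses normalized and curve-fitted.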
A number is an active result; – = inactive; ? = inconclusive; · = no result shown; ! = not active in a repeat; [ ] = dose if it differs, or a comment. Shown are actives, neighbours in structure and some others; about 8.1% of the full set was active somewhere. The call rests on the fitted dose curve; in most records, active means well fitted curve in the direction sought with a large enough effect; inconclusive means small, poorly fitted or top-dose-only effect, or another doubt; inactive means no such curve, though single readings can be large; an effect the other way counts as inactive or inconclusive.

SMILES	MCF10A rereplic	KB-3-1 cytotox	SW480 rereplic	ELG1 DNA repair	KB-V1 MDR tox
O=C(C[N+]12CCC(CC1)C(CO)C2)c1ccc([N+](=O)[O-])cc1 (configuration not stated)	–	–	–	9.2µM	–
Cc1ccc2c(c1)[C@@H]1CN(C)CC[C@H]1N2	–	·	–	·	·
Cc1ccc(-c2cc(-c3ccc(C)cc3)[n+](C)o2)cc1	–	2.9µM	–	?	–
CC(=O)[C@H]1[C@H](C#N)C[C@H]2[C@@H]3CC=C4C[C@@H](O)CC[C@]4(C)[C@H]3CC[C@@]21C	–	?	?	–	?
C=CCn1c(O)c(C(C)=NCc2cc(OC)cc(OC)c2)c(=O)[nH]c1=O	?	5.2µM	–	?	3.3µM
Clc1ccc(C(c2ccc(Cl)cc2)n2cc[n+](CC(OCc3ccc(Cl)cc3Cl)c3ccc(Cl)cc3Cl)c2)cc1 (configuration not stated)	5.2µM	?	–	?	?
C[C@]12CCC(=O)C=C1CCC1C2CC[C@@]2(C)C1CC[C@@H]2O (some centres not stated)	–	4.6µM	–	–	2.3µM
C[C@]12CCC3=C4CCC(=O)C=C4CC[C@H]3C1CC[C@@H]2O (some centres not stated)	–	10µM	–	–	3.7µM
CC1CCC(NC(=O)c2cc3c(=O)n(C)c4ccccc4c3n2C)CC1 (configuration not stated)	?	–	–	?	–
COc1cccc(NC(=O)c2cccn(Cc3ccccc3C)c2=O)c1	·	?	·	·	–
CC(C)C(=O)c1cn(Cc2ccc(C#N)cc2)c2ccccc12	–	?	–	18µM	–
Cc1ccccc1-n1nc(C)c2c1NC(=O)CSC2c1ccc(N(C)C)cc1 (configuration not stated)	·	–	·	·	–
Cc1ccc(-c2nc(CN3C(=O)CN=C(c4ccccc4)c4ccccc43)c(C)o2)cc1	·	–	·	·	–
Cc1ccc(NC(=O)OC(C)CNC(=O)Oc2cccc(C)c2)cc1 (configuration not stated)	–	–	–	?	–
CC(=O)O[C@@]12CO[C@@H]1C[C@H](OC1OCC(O)C(O)C1O)[C@@]1(C)C(=O)[C@H](O)C3=C(C)[C@@H](OC(=O)[C@H](O)[C@@H](NC(=O)c4ccccc4)c4ccccc4)C[C@@](O)([C@@H](OC(=O)c4ccccc4)C12)C3(C)C (some centres not stated)	0.58µM	1µM	5.8µM	–	–
Cc1ccccc1C(O)(Cc1ccccc1)C1CN2CCC1CC2 (configuration not stated)	–	10µM	–[9.22 µM]	?	?
Cn1c(O)c(C=Nc2ccccc2)c(=O)n(C)c1=O	–	–	–	–	–
C/C=C(\C)C(=O)N[C@@H](c1ccccc1)[C@@H](O)C(=O)O[C@H]1C[C@@]2(O)[C@@H](OC(=O)c3ccccc3)C3[C@](C)(C(=O)[C@H](OC(C)=O)C(=C1C)C2(C)C)[C@H](O)C[C@H]1OC[C@@]31OC(C)=O (some centres not stated)	0.23µM	0.0073µM	1.5µM	?	?
FC(F)(F)c1ccc2c(c1)N(CCCN1CCN(CCCl)CC1)c1ccccc1S2	?	?	–	–	?
O=C(Nc1ccc(Cl)cc1)Nc1ccc(Cl)c(Cl)c1	?	?	?	?	21µM!
COc1ccccc1-n1c(O)c(C=Nc2c(C)n(C)n(-c3ccccc3)c2=O)c(=O)[nH]c1=O	?	–	23µM	–	–
CC(C)c1cccc(C(C)C)c1OCCn1ccnc1	–	–	?	–	23µM
Cn1c(O)c(C(=N)COc2ccccc2)c(=O)n(C)c1=O	–	–	–	–	–
COc1cc(C(=O)NN=Cc2ccc(N(CCCl)CCCl)cc2)cc(OC)c1OC	16µM	16µM	18µM	·	–
COc1ccc(-c2nc(CN3C(=O)CN=C(c4ccccc4)c4ccccc43)c(C)o2)cc1	·	15µM	·	·	?
SMILES	MCF10A rereplic	KB-3-1 cytotox	SW480 rereplic	ELG1 DNA repair	KB-V1 MDR tox
O=C1CCCCC1CN1CCCCC1 (configuration not stated)	–	·	–	·	·
CC(=O)OO	–	·	–	·	·
CCC(=O)c1cn(Cc2ccccc2)c2ccccc12	?	–	–	–	?
C=CCn1c(O)c(C=NC2CCN(Cc3ccccc3)CC2)c(=O)[nH]c1=O	–	–	–	–	–
COCCNC(=O)c1c(NC(=O)c2ccc(Br)o2)n(Cc2ccccc2)c2nc3ccccc3nc12	5.8µM	–	?	?	12µM
CCCCCCn1c(O)c(C=NC2CCN(Cc3ccccc3)CC2)c(=O)[nH]c1=O	–	?	–	21µM	?
CCOC(=O)c1c(C)n(Cc2ccc3c(c2)OCO3)c2ccc(O)cc12	?	–	–	?	–
C[N+]1=C(/C=C/Nc2ccccc2)C(C)(C)c2ccccc21	–	?	–	–	21µM
CC(C)(C)C(=O)c1cn(Cc2ccccc2)c2ccccc12	–	–	–	–	?
Cc1c(N=Cc2c(O)n(Cc3ccccc3)c(=O)[nH]c2=O)c(=O)n(-c2ccccc2)n1C	–	–	29µM	–	–
CC(=O)O[C@@]12CO[C@@H]1C[C@@H](O)[C@@]1(C)C(=O)[C@H](O)C3=C(C)[C@@H](OC(=O)[C@H](O)[C@@H](NC(=O)c4ccccc4)c4ccccc4)C[C@@](O)([C@@H](OC(=O)c4ccccc4)C12)C3(C)C (some centres not stated)	?	0.01µM	8.2µM	?	–
C[C@H](CO)N1C[C@H](C)[C@@H](CN(C)C(=O)NC2CCCCC2)Oc2c(cccc2N(C)C)C1=O	–	–	?	–	–
O=C(OCC(=O)N1CCCCC1)c1cc(S(=O)(=O)N2CCOCC2)c(Cl)cc1Cl	–	–	–	?	–
CCCCNC(=O)c1c(N)n(CCCOC)c2nc3ccccc3nc12	10µM	–	2.1µM	?	18µM
OC[C@H]1OC(O)C[C@@H](O)[C@@H]1O (some centres not stated)	–	–	–	–	–
CC([C@H](O)c1ccccc1)N(C)C (some centres not stated)	–	·	–	·	·
O=C(CN1CCOCC1)c1ccc2ccccc2c1	·	?	·	·	–
Cc1nnc(NC(=O)c2cccn(Cc3cccc([N+](=O)[O-])c3)c2=O)s1	·	–	·	·	–
Cc1ccc(-c2nn(C)c(=O)c3ccccc23)cc1CNC(=O)/C=C/c1ccccc1	–	–	–	16µM	?
Cc1sc2ncnc(SCC(=O)Nc3ccc(S(=O)(=O)N4CCOCC4)cc3)c2c1C	–	–	–	?	–
O=C(Nc1ccccc1)C1=C[C@H](c2ccccc2)C[C@H](OCCCCO)O1	18µM	?	–	·	?
CCCNC(=O)c1c(N)n(Cc2ccc3c(c2)OCO3)c2nc3ccccc3nc12	0.65µM	–	3.3µM	?	?
O=C(c1cc(C(=O)NCc2ccccc2)c(=O)n(Cc2ccccc2)c1)c1cc(Cl)ccc1O	?	?	–	?	18µM
Cc1c2cnn(CC(=O)N3CCC4(CC3)OCCO4)c(=O)c2c(C)n1Cc1ccccc1	–	–	–	–	–
Oc1ccc(/C=N/NP(=S)(c2ccccc2)c2ccccc2)cc1	–	–	–	–	–
C[C@H]1O[C@@H](O[C@H]2[C@@H](O)C[C@H](O[C@H]3[C@@H](O)C[C@H](O[C@H]4CC[C@@]5(C)[C@H](CC[C@@H]6[C@@H]5CC[C@]5(C)[C@@H](C7=CC(=O)OC7)CC[C@]65O)C4)O[C@@H]3C)O[C@@H]2C)C[C@H](O)[C@@H]1O	0.065µM	?	0.21µM	0.15µM	0.18µM
Cc1c(N=Cc2c(O)n(Cc3ccco3)c(=O)[nH]c2=O)c(=O)n(-c2ccccc2)n1C	–	–	–	–	?
CC(CCl)OC(C)CCl (configuration not stated)	–	–	?	–	–
